Source: PubChem (National Center for Advancing Translational Sciences (NCATS))
The list is not random: actives were taken first. Their share in the collection is about 7.4%.
Rab9 promoter act – qHTS Assay for Rab9 Promoter Activators | Huh7 Rab9 promoter-luciferase reporter, luminescence, 24 h | Potency, µM (highest dose often 9.22 µM), hits mostly activators | 320,000 tested, 2.8% active | AID 485297, 2010; further: nearly all actives have a fitted effect of over 60% in size
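Huh7 reporter line, Rab9 promoter upstream of luciferase. Compound exposure 24 h at 37 °C in reduced-serum medium with 10% FBS. Read-out: luminescence.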
FLuc modulator – qHTS profiling assay for firefly luciferase inhibitor/activator using purifed enzyme and Km concentrations of substrates (counterscreen for miR-21 project) | Potency, µM (doses to about 57.5 µM), hits mostly inhibitors | AID 588342, 2011 | 360,000 tested, 6.9% active | purified FLuc, Km substrates, luminescence inhibition | Luciferin 4-monooxygenase (Photinus pyralis), P08659; further: nearly all actives have a fitted effect of over 55% in size
Target sequence (P08659 whole entry, looked up): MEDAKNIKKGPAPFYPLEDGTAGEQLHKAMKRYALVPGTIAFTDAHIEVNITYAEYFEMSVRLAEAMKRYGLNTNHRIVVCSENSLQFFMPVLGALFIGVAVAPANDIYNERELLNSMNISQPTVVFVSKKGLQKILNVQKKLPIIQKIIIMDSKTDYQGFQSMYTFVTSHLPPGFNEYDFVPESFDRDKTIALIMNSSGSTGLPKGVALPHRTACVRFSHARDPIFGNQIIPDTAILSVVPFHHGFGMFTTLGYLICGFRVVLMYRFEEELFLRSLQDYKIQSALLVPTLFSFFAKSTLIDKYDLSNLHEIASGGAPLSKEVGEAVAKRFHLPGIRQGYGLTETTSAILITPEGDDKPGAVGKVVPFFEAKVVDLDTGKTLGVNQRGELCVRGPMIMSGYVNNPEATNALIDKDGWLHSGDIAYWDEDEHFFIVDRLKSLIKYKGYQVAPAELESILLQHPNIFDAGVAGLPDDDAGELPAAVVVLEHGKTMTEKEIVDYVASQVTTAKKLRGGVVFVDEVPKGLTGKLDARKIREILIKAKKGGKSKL
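Purified P. pyralis luciferase, 10 nM final, with Km-level 10 uM D-luciferin and 10 uM ATP in 50 mM Tris acetate pH 7.5, 10 mM Mg acetate, 0.01% Tween-20, 0.05% BSA; 6-point qHTS titration about 60 µM downward; luminescence read.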
ELG1 genotox – qHTS screen for small molecules that induce genotoxicity in human embryonic kidney (HEK293T) cells expressing luciferase-tagged ELG1. AID 504466, 2011. HEK293T ELG1-luciferase reporter, luminescence, 16 h. Potency, µM (top dose mostly 46 µM), actives largely listed as activators. 330,000 tested, 1.3% active; further: nearly all actives have a fitted effect of over 60% in size
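Genotoxicity was scored as increased ELG1-luciferase reporter signal, measured by ONE-Glo luminescence (30 min, room temperature). Compound or vehicle exposure of the HEK293T reporter cells lasted 16 hr at 37°C.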
NPC1 promoter act – qHTS Assay for NPC1 Promoter Activators; Huh7 NPC1 promoter luciferase reporter, 24 h; Potency, µM (titrated, usually from 9.22 µM), hits mostly activators; 320,000 tested, 2.4% active; AID 485313, 2010; further: nearly all actives have a fitted effect of over 60% in size
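Readout is luciferase luminescence, reflecting NPC1 promoter activation in stably transfected Huh7 cells after 24 h compound exposure at 37 °C in reduced-serum medium with 10% FBS.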
SMN2 splice up – qHTS Assay for Enhancers of SMN2 Splice Variant Expression; HEK293 SMN2-luciferase splicing reporter, luminescence, 30-36 h; Potency, µM (titrated, usually from 46.1 µM), most hits filed as activators; 210,000 tested, 2.8% active; AID 1458, 2008; further: nearly all actives have a fitted effect of over 55% in size
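qHTS luciferase splicing reporter: luminescence rises when SMN2 exon 7 is included in transfected HEK293 cells. Compound exposure lasted 30-36 h at 37C, with 4.5 mM final sodium butyrate as control, followed by a ONE-Glo read.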
A number is an active result; . = inactive; ? = inconclusive; / = not tested or not shown; [ ] = dose if it differs, or a comment. The call rests on the fitted dose curve; in most records, active means well fitted curve in the direction sought with a large enough effect; inconclusive means small, poorly fitted or top-dose-only effect, or another doubt; inactive means no such curve, though single readings can be large; an effect the other way counts as inactive or inconclusive.

SMILES	Rab9 promoter act	FLuc modulator	ELG1 genotox	NPC1 promoter act	SMN2 splice up
COc1cc(SC)ccc1C(=O)OCC(=O)NC1CCCCC1	.	.	.	.	.
O=C(Cc1cccs1)Nc1cccc(-c2nc3cc4ccccc4cc3[nH]2)c1	1.78µM	0.849µM	?	1.58µM	6.31µM
Cc1ccc(CNC(=O)Nc2ccc(Cl)cc2)cc1	4µM	.	?	?	/
COc1cccc(/C=N/Nc2snc(SC)c2C#N)c1	.	4.8µM	.	?	.
COc1ccc(CCNC(=O)c2ccc3c(c2)OCO3)cc1	?	?	.	.	/
O=C(c1cc(-c2ccc(Cl)cc2Cl)on1)N1CCCC1	1µM	0.43µM	2.9µM	0.89µM	/
N/C(=N\OC(=O)COc1ccc2ccccc2c1Br)c1ccncc1	.	21µM	?	.	.
C(=C\c1ccccc1)/C=N/Nc1nc2ccccc2[nH]1	4.47µM	3.79µM	18.4µM	3.16µM	/
Cc1cc(/C=C2\SC(=S)NC2=O)c(C)n1C1CC1	?	6.75µM	.	?	.
COCCNc1oc(-c2ccc(Cl)cc2)nc1C#N	?	11µM	?	?	?
O=C(c1cc(-c2ccc(Cl)cc2)on1)N(Cc1cccc(F)c1)Cc1ccco1	/	.	/	/	/
COc1ccccc1CNS(=O)(=O)c1cc(C(=O)Nc2cccc(C(F)(F)F)c2)ccc1F	/	.	/	/	/
CC(C)CCNC(=O)CN1C(=O)CSc2ccc(S(=O)(=O)N3CCCCC3)cc21	/	.	/	/	/
COc1ccc2[nH]cc(CCNc3cc(-c4ccoc4)ncn3)c2c1	/	/	/	/	.
CS(=O)(=O)N1CCC2(CC1)CN(c1ccccn1)C2	/	/	/	/	.
CCN1CCN(CC(=O)N/N=C/c2cc(Br)cs2)CC1	.	.	.	.	/
O=C(Nc1ccc(Oc2cccnc2)cc1)c1ccccc1F	2.8µM	12µM	.	?	.
Cc1ccc(-c2nc(-c3ccncc3)no2)cc1Cl	3.2µM	2.7µM	?	2µM	/
COc1ccc(-n2nc(C(=O)NCC(=O)N3CCN(C)CC3)c3ccccc3c2=O)cc1OC	.	?	.	.	.
CC1CCCN(C(=O)CSc2c3c(nc4cc(Cl)ccc24)CCCC3)C1 (stereo not drawn)	/	.	/	/	.
CCOc1nc(NC(=O)NS(=O)(=O)Oc2cccc(F)c2)nc(-c2ccccc2)n1	/	?	/	/	.
COc1cccc(C(=O)/C=C/Nc2ccc(S(=O)(=O)Nc3onc(C)c3C)cc2)c1	.	15µM	.	.	.
CCCCC/C=C\C[C@@H](O)/C=C/C=C\C/C=C\CCCC(=O)O	/	/	/	/	.
CCOC(=O)c1c(N)sc(-c2ccccc2)c1C	.	16.9µM	?	.	.
Cc1cc(O)c(/C=N/OCc2ccc(Cl)cc2Cl)c(=O)o1	.	?	.	.	.
SMILES	Rab9 promoter act	FLuc modulator	ELG1 genotox	NPC1 promoter act	SMN2 splice up
S=C(Nc1ccc(Cl)cc1)NC1CCCCC1	.	15.1µM	.	.	/
Cc1cc(Cl)ccc1OCC(=O)NCc1ccncc1	.	.	.	.	.
CCCCSc1ccc2nc(-c3ccc(C#N)cc3)cn2c1	?	4.8µM	.	?	?
CN1CCc2nc(NC(=O)COc3ccc4ccccc4c3)sc2C1	.	.	.	.	.
COc1ccc(CCNC(=O)c2ccc3c(c2)OCCO3)cc1	3.16µM	9.53µM	?	?	?
COc1ccc(-c2cc(-c3c(O)c(OC)c4occc4c3OC)[nH]n2)cc1	.	17µM	.	.	.
CCc1ccc(C(=O)CSc2nc3cc(S(=O)(=O)N4CCOCC4)ccc3n2CC)cc1	.	13.5µM	.	.	.
Cc1cc(C)cc(NC(=O)CN(c2cc(C(F)(F)F)ccc2Cl)S(=O)(=O)c2ccccc2)c1	/	.	/	/	.
O=C1N/C(=C/c2ccsc2)C(=O)N1c1ccccc1	2.8µM	?	?	?	.
CC(=O)C1CCCN(C(=O)c2ccc3nc(Cc4cccc(Cl)c4)oc3c2)C1 (stereo not drawn)	.	.	.	.	/
Cc1cc(C(F)(F)F)n2ncc(-c3cccc(Br)c3)c2n1	.	.	.	.	.
CN(CC(=O)Nc1ccc(F)cc1)C(=O)c1cc(-c2ccco2)nc2ccccc12	.	?	.	.	/
O=C1NC(=S)S/C1=C\c1ccc2ccccc2c1	?	9.5µM	.	.	/
O=C(O)c1ccc(COc2ccc3ccccc3c2)o1	?	19µM	?	?	/
CCCCc1cc(=O)oc2cc(C)cc(OCC(=O)Nc3ccccn3)c12	2.51µM	8.49µM	?	2µM	/
COc1ccccc1NC(=O)NCCC1=CCCCC1	.	?	.	.	/
COC(=O)c1ccc(N=NNc2ccccc2)cc1	1.3µM	3.8µM	?	1.4µM	8.9µM
Cc1cc(C)c(NC(=O)c2ncoc2-c2ccco2)c(C)c1	/	.	/	/	/
COc1ccc(-c2cc3ccc(O)c(CN4CCN(C)CC4)c3oc2=O)cc1OC	/	.	/	/	/
CC(C)[C@@H](CC(=O)N[C@@H]1CCCC[C@H]1C(=O)N[C@H](CC(=O)N[C@@H](CCC(=O)O)CC(=O)O)Cc1c[nH]c2ccccc12)NC(=O)C[C@H](CO)NC(=O)[C@@H]1CCCC[C@H]1N	/	/	/	/	.
CSC1=NC(=O)/C(=C\c2cccc3ccccc23)S1	.	7.6µM	.	.	.
Cc1ccsc1C1C(C#N)=C(N)N(N(C)C)C2=C1C(=O)CC(C)(C)C2 (stereo not drawn)	.	.	.	.	25µM
COc1cccc(CNc2nc3c(-c4cccc(C)c4)nnn3c3ccccc23)c1	/	.	/	/	.
COC(=O)c1cc(-c2ccc(OC)cc2F)nc2nc(SC)[nH]c(=O)c12	.	15µM	.	.	/
O=C(c1ccco1)N1CCc2ccccc21	?	?	?	?	.
SMILES	Rab9 promoter act	FLuc modulator	ELG1 genotox	NPC1 promoter act	SMN2 splice up
COc1ccc(/C=C/C(=O)c2cc(Cl)ccc2O)c(OC)c1	.	11µM	.	?	/
CCc1ccccc1Nc1ncnc2c1cnn2-c1ccc(Cl)cc1	/	12µM	/	/	/
Cc1ccc(-n2c(/C=C/c3c(C)n(C)c4ccccc34)nc3ccccc3c2=O)cc1	/	.	/	/	.
Clc1ccc(CSc2nnc(-c3ccncc3)s2)cc1	.	.	.	.	/
COc1ccc(C)cc1NS(=O)(=O)c1c(C(=O)N2CCCCCC2)c(C)n(C)c1C	/	.	/	/	/
COc1ccc(Nc2ncnc3ccccc23)cc1	2.8µM	15µM	.	3.2µM	11µM
c1ccc(-c2cnc(-c3ccc(-c4ncc(-c5ccccc5)o4)cc3)o2)cc1	/	/	/	/	.[9.22 µM]
COc1ccccc1NC(=S)NC(=O)CC(C)C	.	15µM	.	.	.
C=CCn1c(SCC(=O)NCCOC)nnc1-c1cc2c(s1)CCC(CC)C2 (stereo not drawn)	.	9.5µM	.	.	.
